Results published in PubChem BioAssay AID624331 (National Center for Advancing Translational Sciences (NCATS), 2012).
Inconclusive results are not listed. A call without a number means that no potency is given here. The source made the active and inactive calls. The call rests on the fitted dose curve; in most records, active means well fitted activation curve with a large enough effect; inconclusive means small, poorly fitted or top-dose-only effect; inactive means no such curve, though single readings can be large or run the other way.

Experiment: qHTS assay for re-activators of p53 using a Luc reporter: Hit Validation with no p53 Expressed
Conditions: p53-null cells, luciferase reporter counter-screen; series mostly up to 46.1 µM
Excerpt: The p53 tumor suppressor plays a key role in suppression of tumorigenesis and in human carcinogenesis. It is frequently found inactivated in human cancers, mainly by point mutation. These point mutations are found in a wide variety of human cancers and a majority of them affect the DNA binding domain of the protein. The point mutations either alter native p53 conformation or abolish DNA contact. Additionally, cancer cells with p53 mutations are more resistant to chemo-radiation therapies.
This counter screen was run against the hits identified from the primary screen. It uses a cell line that was not transfected with p53. Compounds that show activity in this counter screen show unspecific activation of the assay system and are excluded from further consideration.
NIH Chemical Genomics Center [NCGC]
NIH Molecular Libraries Probe Production Centers Network [MLPCN]
Assay Provider (PI): Yi Sung, University of Michigan at Ann Arbor
5ul of 1000 cells per well are dispensed in all wells except column 4, into white solid-bottom TC-treated Kalypsys plates. The cells are kept in Opti-MEM and supplemented with 10% FBS and dispensed using a Multidrop (Thermo). Then using the Kalypsys pin-tool, 23nl of compounds are pinned. The compounds are starting concentration at 10mM, with 1:5 dilution, 4 points, and the control compound nocodazole is pinned in column 1 at 25mM, 1:3 dilution, in duplicate, 25mM nocodazole is pinned in column 2. Please note, all concentrations are working concentrations. 5ul of 1pM purified luciferase enzyme is dispensed using the Kalypsys dispenser in column 4. Plates are incubated for 24 hrs at 37 deg C, 5% CO2, and 95% humidity. Then 4ul of the detection reagent Amplite (ABD Bioquest) is added using the Kalypsys dispenser. Plates are incubated for 10 min at ambient room temperature and are then read on the ViewLux (Perkin Elmer) using a clear filter for a luminescent read-out.
Potency means the concentration at half of the fitted maximal effect.

Row | Compound | Potency
1 | Cc1cc(NC(=O)c2ccc3nccnc3c2)ccc1Br | inactive
2 | CC1CCN(C(=O)c2cc(-c3ccccc3O)on2)CC1 | inactive
3 | O=C(c1cccc(Br)c1)c1coc2ccc(O)cc12 | inactive
4 | CN(/N=C/c1ccc2c(c1)OCO2)c1ccccc1 | inactive
5 | Cc1cc(C(=O)Nc2nc3c(s2)CCCC3)cs1 | inactive
6 | Cc1ccc2oc(C(=O)Nc3cc(C)on3)c(C)c2c1 | 9200 nM (active)
7 | CC(Cc1ccccc1)NC(=O)c1ccc([N+](=O)[O-])cc1 (stereo not given) | inactive
8 | CN(Cc1ccccc1)C(=O)CNC(=O)Cn1cnc2ccccc2c1=O | inactive
9 | COc1cccc(NC(=O)CSC2=C(C#N)C(c3ccco3)C3=C(CCCC3=O)N2)c1 (stereo not given) | inactive
10 | O=C(NC1CC1)c1cccc(NC(=O)c2cn3ccccc3n2)c1 | inactive
11 | O=C(CCc1nc(-c2ccccc2)no1)N1CCCC1 | inactive
12 | COc1ccc(-n2c(C)cc(C(=O)COc3ccc(C)nc3[N+](=O)[O-])c2C)cc1 | inactive
13 | Cc1ccnc(NC(=O)/C=C/c2cccs2)c1 | inactive
14 | Cc1cc(C(=O)N/N=C/c2cccn2C)n[nH]1 | inactive
15 | CC(=O)c1cc2c(C)c(C(=O)c3ccccc3)oc2cc1O | inactive
16 | Cn1c(=N)n(CC(=O)c2ccc(Cl)c(Cl)c2)c2ccccc21 | inactive
17 | COc1ccc(C2=NN(C(C#N)c3ccc(OC)cc3)C(c3ccccc3)C2)cc1 (stereo not given) | inactive
18 | COc1ccccc1/C=C/C(=O)Nc1ccc2c(c1)CCC2 | 2910 nM (active)
19 | O=C(COc1ccc(F)cc1Cl)NC1CCCCCC1 | inactive
20 | COc1ccc(N2CCN(C(=O)COC(=O)c3ccc(OC(F)F)cc3)CC2)cc1 | inactive

Row | Compound | Potency
21 | CCCC(=O)NC(c1cccs1)c1cc([N+](=O)[O-])c2cccnc2c1O (stereo not given) | inactive
22 | COc1cccc(/C=C2\Oc3ccc(O)cc3C2=O)c1O | inactive
23 | O=[N+]([O-])c1ccc(Cl)cc1Sc1nc2ccccc2o1 | inactive
24 | Cc1ccc(OCCCNCCO)c(Br)c1 | inactive
25 | O=C(c1cccc(S(=O)(=O)NCc2ccc3c(c2)OCO3)c1)N1CCCC1 | inactive
26 | Cn1c(CCN2CCCCC2)nc2cc(NC(=O)Nc3ccccc3)ccc21 | inactive
27 | COc1cc(N/N=C/c2ccccc2O)ncn1 | inactive
28 | N#CC1=C(N)N2C(=C(C#N)C13CCCCC3)SC1CCCCC12O (stereo not given) | inactive
29 | Cc1ccc(NC(=O)c2ccc(OC(=O)COc3ccc(Cl)c(C)c3)cc2)cc1 | inactive
30 | O=C(N/N=C/c1sc(=O)[nH]c1-[n+]1ccc2ccccc2c1)c1ccccc1[O-] | inactive
31 | Clc1cccc(Cl)c1CSc1nnc2ccccn12 | inactive
32 | Cc1ccc(C)c(N2CCN(C(=O)CCc3nc(-c4ccccc4C(F)(F)F)no3)CC2)c1 | inactive
33 | CC(C)(C)OC(=O)N1CCC(C(=O)Nc2ccc3c(c2)CCC3)CC1 | inactive
34 | Cc1ccc(NC(=O)c2ccc3nc[nH]c3c2)cc1C | inactive
35 | Cc1ccc(NC(=O)c2cc(C)n(-c3ccccc3)c2C)cc1 | inactive
36 | Cc1ccccc1Nc1nc(N)nc(COC(=O)c2ccco2)n1 | inactive
37 | Cc1cccc(NC(=O)Nc2ccc(C)cc2Br)c1 | inactive
38 | COc1ccccc1-c1nc(-c2ccc(Br)o2)no1 | 820 nM (active)
39 | CCCN1C(=O)SC(CC(=O)Nc2ccccc2C)C1=O (stereo not given) | inactive
40 | CCC(C)C(=O)N1CCc2cc(-c3csc(N)n3)ccc21 (stereo not given) | inactive
